Assay outcomes: PubChem BioAssay, National Center for Advancing Translational Sciences (NCATS)
ELG1 DNA repair – blocks ELG1-dependent DNA repair in HEK293T cells. AID 504467. Potency, µM (series often up to 46.1 µM), for the others: at the top dose activity change, negative = inhibition, hits mostly inhibitors. 2.3% of 330,000 active. HEK293T ELG1-luciferase reporter, luminescence, 16 h; DNA damage induced by 5-fluorouridine; note: potency is the fitted concentration of half-maximal effect; nearly all actives have a fitted effect of over 55% in size
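Quantitative HTS, concentration-response format. 2,000 cells/well co-treated with 5-fluorouridine and compound, 16 hr in 5% CO2 at 37 °C; ONE-Glo luminescence read after 30 min.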
TDP1 cell CPT – growth inhibition of DT40 Tdp1-/-;hTDP1 cells with camptothecin (screen for TDP1 inhibitors) | chicken DT40 Tdp1-/-;hTDP1 cells + 20 nM CPT, ATP luminescence, 48 h | Potency, µM (doses to about 46.2 µM), for the others: at the highest dose activity change, negative = growth inhibition, most hits filed as inhibitors | 12% of 420,000 active; note: potency is the fitted concentration of half-maximal effect; nearly all actives have a fitted effect of over 55% in size
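Chicken DT40 Tdp1-/- cells stably complemented with human TDP1 were seeded at 400 cells/well in medium containing 20 nM camptothecin, exposed to pin-transferred compounds, and grown at 37 °C for at least 48 hr. Viability was read as ATP luminescence.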
DT40 TDP1 no CPT – qHTS for Inhibitors of human tyrosyl-DNA phosphodiesterase 1 (TDP1): qHTS in cells in absence of CPT; DT40 Tdp1-/- hTDP1 cells, no CPT, ATP luminescence, 48 h; Potency, µM (doses to about 46.2 µM), inactives show at the top dose activity change, negative = growth inhibition, hits mostly inhibitors; 15% of 420,000 active; AID 686978, 2013; note: potency is the fitted concentration of half-maximal effect; nearly all actives have a fitted effect of over 55% in size
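Seeded 400 DT40-hTDP1 cells/well (vehicle DMSO, no 20 nM CPT); pinned compounds; ≥48 hr at 37 °C; CellTiter-Glo luminescence as viability measure.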
RORg inh – blocks mouse ROR gamma transcriptional activity | Drosophila S2 Gal4-RORgamma UAS-luciferase reporter, 20 h | 5.4% of 310,000 active | AID 2551 | P51450 | Potency, µM (titrated, usually from 53.6 µM), without a hit: at the top dose activity change, negative = inhibition, usual class: inhibitors; note: potency is the fitted concentration of half-maximal effect; nearly all actives have a fitted effect of over 60% in size
Target sequence (P51450 whole entry, looked up, the tested form may be a part): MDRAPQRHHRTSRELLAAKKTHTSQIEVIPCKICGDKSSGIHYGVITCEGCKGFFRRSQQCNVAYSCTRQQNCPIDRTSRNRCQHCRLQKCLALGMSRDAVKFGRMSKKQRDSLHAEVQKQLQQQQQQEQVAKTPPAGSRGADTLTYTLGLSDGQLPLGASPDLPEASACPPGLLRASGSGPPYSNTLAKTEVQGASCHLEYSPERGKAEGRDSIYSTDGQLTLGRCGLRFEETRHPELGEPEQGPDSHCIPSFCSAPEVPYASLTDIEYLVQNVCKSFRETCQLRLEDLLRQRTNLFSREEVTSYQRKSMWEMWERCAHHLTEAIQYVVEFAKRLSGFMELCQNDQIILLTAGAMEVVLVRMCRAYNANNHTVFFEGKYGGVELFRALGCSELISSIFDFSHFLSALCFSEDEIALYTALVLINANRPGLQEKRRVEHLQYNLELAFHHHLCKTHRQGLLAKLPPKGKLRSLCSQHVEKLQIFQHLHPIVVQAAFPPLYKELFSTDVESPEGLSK
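Stable Schneider cell line, Gal4 DNA-binding domain fused to ROR gamma, UAS-luciferase. Cmpd 1 hr RT → CuSO4 700 uM final → 20 hr RT → luciferase reagent 10 min → luminescence.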
IL1B secr inh – blocks inflammasome-driven IL-1 beta release; 4.7% of 360,000 active; activity change, % at 57.5 µM; AID 743279; THP-1 LPS/ATP IL-1B secretion, AlphaLISA, 16 h; active compounds read low; in the data active = activity change below about -50%; inconclusive = mostly about -30% to -49%
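THP-1 cells pretreated 1 hr with compounds (up to 57.5 uM final), then stimulated with LPS (250 ng/mL final) plus ATP (1.25 mM final); secreted IL-1B measured by AlphaLISA after 16 hr, decreased signal indicating inhibition.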
VP16 counter – Gal4-VP16 reporter inhibition counter-screen | Drosophila S2 Gal4-VP16 UAS-luciferase, luminescence, 20 h | Potency, µM (titrated, usually from 53.6 µM), for inactives: top-dose activity, negative = inhibition, hits mostly inhibitors | 3.5% of 310,000 active;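 note: Gal4-VP16 expression switched on by copper sulfate through the metallothionein promoter; potency is the fitted concentration of half-maximal effect; nearly all actives have a fitted effect of over 50% in size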
Numbers without * were called inactive; u = inconclusive; x = no result shown; ! = not confirmed by another sample; [ ] = another dose, or the depositor's remark. This is a sample that favours compounds with a hit; in the whole collection about 21% have one here. Unless noted, calls come from the whole dose curve; as a rule, active = well fitted curve in the direction sought with a large enough effect; inconclusive = small, poorly fitted or top-dose-only effect, or another doubt; inactive = no such curve, though single readings can be large; an effect the other way counts as inactive or inconclusive. % is set by controls: 0 for no effect and ±100 for the full control effect.

SMILES	ELG1 DNA repair	TDP1 cell CPT	DT40 TDP1 no CPT	RORg inh	IL1B secr inh	VP16 counter
O=C(OCc1ccc([N+](=O)[O-])cc1)c1cc(S(=O)(=O)N2CCCCC2)ccc1N1CCOCC1	u	14.6µM*	7.31µM*	x	-14.6	x
Cc1cc(C)cc(NC(=S)N2CCC(NC(=O)c3ccccc3C)CC2)c1	-9.6%	-10.6%	-18.6%	u	-4.8	-9.3%
CC(=O)Nc1ccccc1-c1nc(CNC(=O)c2ccc(-n3cccn3)cc2)c(C)o1	x	-13.3%[9.04 µM]	-20.4%	x	x	x
Fc1cccc(Cc2c(-c3ccc(Cl)cc3)nc3ccc(Br)cn23)c1	x	u	16.4µM*	x	u	x
O=C(O)c1ccc(Cl)c(NC(=O)C2CCN(S(=O)(=O)c3cccs3)CC2)c1	x	-6.5%	-9.7%	x	4.6	x
COc1cc(C2C(=O)N(C3CCCCCC3)CC(=O)N2Cc2ccccc2)ccc1OC(C)C (configuration not stated)	x	u	23.1µM*	x	x	x
CC(=O)Nc1ccc(NC(=O)c2nc(S(=O)(=O)Cc3cccc(C)c3)ncc2Cl)cc1	u	0.058µM*	0.0461µM*	6.31µM*	-100.1*	5.01µM*
Cc1noc(C)c1C(=O)N1CCC2(CCCN(C(=O)Nc3ccccc3)C2)CC1	x	15.6%	-2.2%	21.1%	x	0.3%
Nc1ccn(Cc2cccc(F)c2)n1	-11.3%	-1.1%	-1.6%	6.8%	9.8	-0.9%
CCCCCC(=O)O[C@H](CC(=O)O)C[N+](C)(C)C	x	7.7%	-11.1%	12.8%	x	-8.1%
O=C(Nc1nc2ccccc2[nH]1)c1ccc([N+](=O)[O-])cc1	u	-1.2%	-0.5%	3.16µM*	-9.0	u
Oc1c(C(c2ccc(Cl)cc2)N2CCCC2)sc2nc(-c3ccco3)nn12 (configuration not stated)	x	-12.8%	-16.2%	x	x	x
COc1ccccc1N1CCN(CC(O)COc2c(OC)cccc2OC)CC1 (configuration not stated)	-0.6%	16.4µM*	u	-1.1%	32.8	-9.7%
COc1ccccc1CN1CCC2(CCC(CNC(=O)c3ccccc3N(C)C)O2)CC1 (configuration not stated)	x	-12.1%[9.04 µM]	u	x	x	x
CCNC(=O)c1c(NC(=O)C2COc3ccccc3O2)sc2c1CCCC2 (configuration not stated)	-3.5%	u	u	u	26.4	11.2µM*
COc1ccc(-n2nnnc2-c2cnc(N3CCCC3)nc2C(F)(F)F)cc1	-4.1%	8.2µM*	9.2µM*	u	-55.5*	u
Cc1cc(/C=C(\C#N)C(=O)Nc2ccccc2)c(C)n1-c1ccc2c(c1)OCO2	u	u	16.4µM*	11.2%	u	9.4%
COCC(C)NC(=O)c1cc2c(ccc3ccccc32)oc1=O (configuration not stated)	17.5%	u	u	1.8%	24.0	-16.8%
CS(=O)(=O)c1ccc(Cl)c(NC(=O)CSc2nnc3n2CCCCC3)c1	x	-12.8%	10.4%	x	24.1	x
COc1cc(/C=C/c2nc(C#N)c(N3CCC(C)CC3)o2)cc(OC)c1OC	x	10.3µM*	7.31µM*	x	x	x
COc1ccc(C)cc1NC(=O)CSCc1ccccc1C	14.3%	-26.2%	u	8.9%	-3.9	6.3%
Cc1ccc(-n2nnnc2SCc2nc3sc(C)c(C)c3c(=O)[nH]2)cc1	-1.3%	u	u	11.2µM*	5.3	u
O=C(CN1C(=O)c2ccccc2Sc2ncccc21)Nc1cccc(C(F)(F)F)c1	x	18.4µM*	u	x	x	x
COc1ccc(C(=O)N(O)c2ccccc2)cc1	x	25.5%[9.04 µM]	-5.7%[9.04 µM]	u	x	u
Cc1[nH]c2ccc3c(ncn3CCC#N)c2c1C	-0.8%	5.0%	-0.9%	-1.2%	-23.3	7.1%
SMILES	ELG1 DNA repair	TDP1 cell CPT	DT40 TDP1 no CPT	RORg inh	IL1B secr inh	VP16 counter
COc1ccccc1N1C(=O)CC(N2CCN(c3ccc([N+](=O)[O-])cc3)CC2)C1=O (configuration not stated)	3.6%	-24.5%	u	27.4%	-2.6	-2.7%
CSc1ncc(C(=O)N2CCN(c3cccc(Cl)c3)CC2)c(C)n1	x	u	16.4µM*	x	x	x
Cc1cc(NC(=O)Nc2nc3c(s2)CCCCCC3)ccc1Br	x	20.6µM*	18.4µM*	x	x	x
CN(Cc1ccccc1)CC(O)COc1ccc(CNCc2cccnc2)cc1 (configuration not stated)	6.9%	23.1µM*	u	9.0%	-13.6	-1.2%
c1ccc(COc2ccc(CNCc3cccs3)cc2)cc1	12.4%	u	13µM*	u	-7.9	15.8µM*
COc1ccc(C2/C=C\CN(S(=O)(=O)c3cccc4cccnc34)CC(=O)N2Cc2ccc(F)cc2)cc1 (configuration not stated)	u	u	u	-32.8%	0.2	6.3%
O=C(C(=O)N1CCN(C(=O)OCc2ccccc2)CC1)c1cccnc1	x	-1.7%	-12.5%	x	8.7	x
CSc1ccccc1C(=O)N1CCN(c2cccc(Cl)c2)CC1	20.6µM*	u	u	4.4%	-6.7	-2.8%
Cc1nn(C)c(C(=O)NC(=S)Nc2ccccc2Br)c1Cl	0.0%	5.3%	13.0%	8.91µM*	u	14.1µM*
COc1cc(C(c2nnnn2C2CCCC2)N2CCc3ccccc3C2)ccc1O (configuration not stated)	0.5%	u	11.6µM*	-25.4%	-5.7	4.8%
O=C(O)c1ccc2c(c1)C(=O)N(NC(=O)c1ccccc1)C2=O	17.5%	-7.3%	-6.7%	-22.9%	u	2.3%
CC1(O)CC(c2ccc(Cl)cc2)=NN1C(=O)c1ccc([N+](=O)[O-])cc1 (configuration not stated)	u	20.6µM*	18.4µM*	u	-88.5*	u
CC(=O)Nc1ccc(S(=O)(=O)Oc2cccc(N3C(=O)C4CCCCC4C3=O)c2)cc1 (configuration not stated)	-13.3%	u	u	23.1%	12.6	-3.1%
Cc1ccc(NCCN(C)C)c2c(=O)c3cc(O)ccc3sc12	x	0.146µM*	0.184µM*	x	-102.2*	x
CCn1c(CSc2nc3ccccc3s2)nnc1SCC(=O)c1ccc(Cl)cc1	4.9%	16.4µM*	20.6µM*	-34.1%	-21.2	-10.9%
Cc1ccc(/C=C/c2nc3ccccc3c(=O)n2CCc2ccccc2)cc1	u	u	16.4µM*	5.0%	-19.7	-11.7%
C=CCn1c(-c2cccc([N+](=O)[O-])c2)n[nH]c1=S	u	0.3%	-4.8%	2.24µM*	0.0	8.91µM*
Cc1c(C(=O)NC2CCN(Cc3ccccc3)C2)oc2ccc(Br)cc12 (configuration not stated)	u	u	u	-1.8%	u	-10.4%
